Shown are actives, neighbours in structure and some others; about 5.7% of the full set was active somewhere.
GLP1R ag – agonists of human GLP-1 receptor; P43220; HEK293 GLP-1R CRE-luciferase, luminescence, 4-6 h; cells express a hypersensitive GLP-1R form; Potency, µM (top dose mostly 45.6 µM), inactives show at the highest dose activation, actives largely listed as activators; hit rate 0.007% among 380,000; AID 624172; note: potency is the fitted concentration of half-maximal effect; % of control where 0% means no effect
GLP1R cytotox – cytotoxicity in counter-screen for GLP-1R inverse agonists. Potency, µM (series often up to 38.3 µM), without a hit: at the top dose activity change, negative = inhibition, most hits filed as inhibitors. AID 624418. hit rate 0.13% among 410,000. HEK293 cAMP-luciferase reporter cells, luminescence, 24 h;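 note: loss of luciferase light is scored as toxicity; potency is the fitted concentration of half-maximal effect; % is set by controls: 0 for no effect and ±100 for the full control effect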
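Here, cytotoxicity is scored as loss of luminescence. The MLSMR collection was tested on cells seeded in medium containing 10% Nu serum, with a 24 hr compound exposure preceded by 12 hours of culture.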
ClpP mod – qHTS Assay for Activators of ClpP; ATP-dependent Clp protease proteolytic subunit (Bacillus subtilis (strain 168)), P80244; purified B. subtilis ClpP, FRET peptide cleavage, 20 min; Potency, µM (highest dose often 57.5 µM), for the others: at the top dose activity change, negative = active; hit rate 1.9% among 340,000; active = well fitted falling curve with a large enough effect; inconclusive = small, poorly fitted or top-dose-only effect; inactive = no such curve, though single readings can be large or run the other way; note: potency is the fitted concentration of half-maximal effect; the source files actives as falling curves though it sought activators and does not explain the sign; nearly all actives have a fitted effect of over 65% in size
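ClpP 10 microg/mL final, pH 8 Tris/KCl buffer with BSA, glycerol, Tween-20; compound pinned in; FRET-FV substrate; RT 20 min; Ex320/Em430; ΔFRET vs ADEP 5.8 microM, DMSO, no enzyme.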
DRD3 agonist – agonists of human D3 dopamine receptor | max activation, % | hit rate 0.58% among 410,000 | P35462 | D3R DiscoveRx beta-arrestin cells, luminescence, 90 min; in the data active = max activation above about 30%; note: 0% is about no effect
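Agonist mode: compounds and dopamine controls were applied to plated cells for 90 min at 37 degrees C after an overnight attachment at 1500 cells/well. Luminescent read-out followed 30 - 60 minutes at room temperature with DiscoveRx detection reagent.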
GLP-1R inv ag – inverse agonists of human GLP-1 receptor; Potency, µM (highest dose often 38.3 µM), for inactives: at the highest dose activity change, negative = inhibition, usual class: inhibitors; P43220; HEK293 GLP-1R CRE-luciferase, luminescence, 24 h; GLP-1R form is constitutively active; hit rate 1.6% among 410,000; note: potency is the fitted concentration of half-maximal effect; % is set by controls: 0 for no effect and ±100 for the full control effect; nearly all actives have a fitted effect of over 55% in size
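HEK293 cells stably co-expressing a cAMP-responsive luciferase reporter and constitutively active GLP-1R were seeded, incubated 12 h, then exposed to compounds for 24 h at 37 C. Luminescence was read 12 min after detection reagent; inverse agonists lower signal.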
D3 antag – D3 dopamine receptor (human) antagonism. D3R cells, DiscoveRx beta-arrestin luminescence, antagonist mode; active compounds read low. AID 652054. hit rate 2.5% among 360,000. max response, negative = inhibition, %; in the data active = max response below about -50%; inconclusive = no clear call, values can overlap the other calls; note: % is set by controls: 0 for no effect and ±100 for the full control effect
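Cells expressing the human receptor were seeded at 1500 cells/well, incubated overnight at 37 degrees C in 5% CO2, then exposed to library compounds with dopamine controls for 90 minutes at 37 degrees C before luminescent detection.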
Starred values were filed as active, the others as inactive; u = inconclusive; x = no result given. Unless noted, calls come from the whole dose curve; as a rule, active = well fitted curve in the direction sought with a large enough effect; inconclusive = small, poorly fitted or top-dose-only effect, or another doubt; inactive = no such curve, though single readings can be large; an effect the other way counts as inactive or inconclusive.

SMILES	GLP1R ag	GLP1R cytotox	ClpP mod	DRD3 agonist	GLP-1R inv ag	D3 antag
COc1ccc([N+](=O)[O-])cc1NC(=O)C(C)c1ccccc1 (stereo unspecified)	2%	-5%	1%	-12	10%	-13
c1ccc(OCCN2CCN(C(c3ccccc3)c3ccccc3)CC2)cc1	-7%	-5%	-2%	-14	u	-89*
C/C(=N\Nc1cc(N2CCOCC2)nc(C)n1)c1ccc(F)cc1	8%	-5%	x	2	u	-5
O=C(CCNS(=O)(=O)c1ccc2c(c1)CCN2C(=O)C1CC1)Nc1ccc(F)cc1F	10%	1%	0%	2	4%	x
COC(=O)c1[nH]c2ccc(C)cc2c1NC(=O)CN1CCC(C)CC1	-6%	-19%	28µM*	-7	6.3µM*	-5
COc1ccc(Cc2nnc(NC(=O)Cc3cccs3)s2)cc1OC	-6%	4%	28µM*	5	47%	10
Cc1ccc(-n2nnc(-c3nccs3)n2)cc1	-8%	9%	-1%	12	2.8µM*	5
Cc1c(Cl)cccc1NC(=O)CSc1nc(=O)n(CCN2CCOCC2)c2c1CCC2	x	2%	-7%	-10	5%	x
O=C(CCc1ccccc1)N1CCN(c2ccccn2)CC1	1%	-3%	u	-14	23%	8
Cc1ccc(C(=O)c2cn(Cc3ccccc3)c3nc(C)ccc3c2=O)cc1	5%	10%	7%	15	u	x
OC(COc1ccccc1)Cn1c2ccccc2c2ccccc21 (stereo unspecified)	30%	-3%	1%	2	u	10
O=C(C1CCN(Cc2ccc(OCc3ccccc3)cc2)CC1)N1CCCC1	10%	-11%	-1%	-3	2%	-14
FC(F)(F)c1ccccc1Cc1c(-c2ccc(Cl)cc2)nc2ccc(Br)cn12	-1%	-13%	-10%	-7	-23%	-54*
COc1cccc(Cn2c(=O)n(-c3cc(C)cc(C)c3)c(=O)c3oc4ccccc4c32)c1	x	-9%	35µM*	5	-29%	x
COC(=O)c1ccccc1NC(=O)CN1CCN(C23CC4CC(CC(C4)C2)C3)CC1	-7%	-9%	-2%	-39	0%	-76*
CCc1ccc(C(c2ccc(CC)cc2)C(Cl)Cl)cc1	2%	-5%	-2%	0	u	-110*
Cc1cc(C)c(NC(=O)Nc2sc3nc4n(c(=O)c3c2C)CCC(C)CC4)c(C)c1 (stereo unspecified)	x	8%	-4%	-9	-5%	x
CN(C)c1oc(-c2ccc(OCc3ccc(Cl)cc3)cc2)nc1C#N	9%	-8%	16µM*	6	0%	21
COc1ccc(N2C(=O)c3ccccc3NC23CCC(C)CC3)cc1 (stereo unspecified)	9%	7%	u	2	5%	-17
CCc1ccc(NC(=O)Nc2ccccc2OCc2cc(=O)n3ccccc3n2)cc1	x	-7%	11%	-10	-3%	x
O=C(N/N=C/c1[nH]c2ccccc2c1Cl)c1cccc(Br)c1	6%	173%	x	-1	-1%	3
Cc1ccc(-n2[nH]c(=O)c(-c3ccccn3)c2C)cc1	-4%	u	x	6	1µM*	-6
O=C(Nc1ccccn1)C1CCN(C(=O)c2ccc(Cl)cc2)CC1	-4%	8%	0%	3	4%	14
COc1ccccc1-c1cc(C(=O)Nc2sc3c(c2C#N)CCC(C)C3)c2ccccc2n1 (stereo unspecified)	-5%	-3%	-3%	2	105%	-63*
S=C(NCc1ccc(Cl)cc1)NC1CCN(Cc2ccccc2)CC1	6%	u	x	-16	3.5µM*	-66*
SMILES	GLP1R ag	GLP1R cytotox	ClpP mod	DRD3 agonist	GLP-1R inv ag	D3 antag
CCOc1ccc(-c2cc(C(=O)NC(C)c3ccccc3)c3ccccc3n2)cc1 (stereo unspecified)	x	2%	4%	8	7%	x
O=C(c1ccc(=O)oc1)N1CCCc2ccccc21	-10%	6%	-16%	-1	-1%	-63*
Cc1ccc(NC(=O)c2oc3c(c2C)-c2[nH]ncc2CC3)c(Cl)c1	x	1%	-12%	-18	40%	x
CNC(=O)c1[nH]cnc1C(=O)N[C@@H](C)C(=O)OCc1ccccc1	-5%	4%	2%	35*	16%	35
S=C(NCCC1=CCCCC1)Nc1ccc(Cl)cc1	11%	u	-2%	3	-26%	u
COc1ccc(NS(=O)(=O)c2ccc(C)c(C(=O)NC3CCN(Cc4ccccc4)CC3)c2)cc1	-1%	9%	-1%	-38	u	-29
N#CC1=C(N)OC2=C(C(=O)CCC2)C1c1ccc(OC(=O)N2CCOCC2)cc1 (stereo unspecified)	-4%	-8%	-1%	0	-4%	-80*
NC(=O)c1ccccc1NS(=O)(=O)c1ccccc1	-2%	6%	28µM*	0	3%	u
O=C(CC1C(=O)N(c2ccccc2)C(=O)N1CCc1cccs1)Nc1ccc(Cl)cc1 (stereo unspecified)	x	-16%	-1%	-8	u	x
CC1=C/C(=N\OS(=O)(=O)c2ccccc2)C(C)=CC1=O	-14%	-31%	2%	-1	u	-73*
Cc1ccc2c(c1)COc1c3ccc(C(=O)O)cc3nn1-2	-9%	5%	88%	14	1.3µM*	-3
Cc1cccn2c(N)c(-c3ccccc3)nc12	1%	1%	16µM*	3	3%	15
O=C(Nc1nc2ccccc2s1)c1cnccn1	-4%	-7%	1%	-7	-26%	9
COc1ccc(CNC(=O)c2nc(S(=O)(=O)Cc3ccccc3)ncc2Cl)cc1	-13%	u	5%	-5	u	-97*
CCCc1ccc(C(=O)N2CCN(c3ccccc3OCC)CC2)cc1	2%	0%	-1%	15	0%	30
Cc1cccc(C)c1OCC(O)CNC(C)(C)C (stereo unspecified)	-5%	-7%	-1%	0	u	-51*
O=C(c1[nH]c2ccccc2c1Sc1ccc(Cl)cc1)N1CCCCC1	x	-1%	0%	-2	10µM*	x

Assay outcomes deposited in PubChem BioAssay by National Center for Advancing Translational Sciences (NCATS).
